PrPC surface inh = inhibitors of human cell surface prion protein PrPC. TR-FRET read-out. inhibition, % at 13.8 µM. 0.43% of 370,000 active. AID 720596; in the data active means inhibition above about 24%; further: 0% = median of the test wells and 100% = reference compound wells
Mtb FBA inh = inhibitors of M. tuberculosis fructose-bisphosphate aldolase | P9WQA3 | purified M. tuberculosis FBA, fluorescence read-out | inhibition, % at 1 µM | 2.3% of 360,000 active; in the data active means inhibition above about 27%;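 further: 0% = vehicle and 100% = reference inhibitor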
Target sequence (P9WQA3 whole entry, looked up): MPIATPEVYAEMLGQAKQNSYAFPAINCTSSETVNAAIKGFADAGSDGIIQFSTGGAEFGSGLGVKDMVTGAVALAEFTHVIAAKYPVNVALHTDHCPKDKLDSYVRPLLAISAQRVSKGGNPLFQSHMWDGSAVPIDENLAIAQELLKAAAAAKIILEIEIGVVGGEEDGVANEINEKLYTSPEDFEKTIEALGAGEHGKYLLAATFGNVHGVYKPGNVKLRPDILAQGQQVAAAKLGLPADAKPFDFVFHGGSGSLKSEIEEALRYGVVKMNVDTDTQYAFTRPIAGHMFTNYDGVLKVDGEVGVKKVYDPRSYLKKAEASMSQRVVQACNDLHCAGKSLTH
GDH-TPI inh = GDH-TPI coupled enzyme inhibition counter-screen; GDH-TPI coupled enzyme counterscreen, NADH absorbance; inhibition, % at 4.8 µM; 1.2% of 360,000 active; in the data active means inhibition above about 30%;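 further: 0% = DMSO wells and 100% = wells lacking the enzyme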
PrP 5UTR inh = suppresses PrP 5' UTR mRNA reporter expression; cell-based PrP 5' UTR mRNA reporter, plate reader; 0.35% of 340,000 active; inhibition, % (test concentration not listed); in the data active means inhibition above about 52%; further: 0 = median of the neutral control wells
Mtb hypoxia rep = reduces hypoxia-regulated biosensor signal in M. tuberculosis; 0.1% of 300,000 active; AID 1159583; fluorescence inhibition, % (no concentration beside the values); M. tuberculosis hypoxia-regulated fluorescent reporter, fluorescence; in the data active means fluorescence inhibition mostly above about 23%, no sharp cut-off; inactive means mostly below about 17%
Yp Topo-I inh = inhibitors of Yersinia pestis topoisomerase I. 0.064% of 360,000 active. AID 504884. activity, % at 10 µM. Y. pestis Topo-I cleavage product accumulation, plate reader; in the data active means activity above about 50%, passing the limit was not always enough; inconclusive means no clear call, values can overlap the other calls
PrP 5UTR single = prion 5' UTR mRNA inhibition, cherry-pick retest | AID 504592 | shares compounds with PrP 5UTR inh | inhibition, % at 2.5 µM | 48% of 1,100 active | cell-based prion protein 5' UTR reporter, plate reader; in the data active means inhibition above about 54%; inconclusive means no clear call, values can overlap the other calls
* = called active by the depositor; ? = inconclusive; · = not tested or not shown. This is a sample that favours compounds with a hit; in the whole collection about 3.8% have one here.

SMILES | PrPC surface inh | Mtb FBA inh | GDH-TPI inh | PrP 5UTR inh | Mtb hypoxia rep | Yp Topo-I inh | PrP 5UTR single
CCCCCCSc1ccc(C2C3C(=O)N(C)C(=O)C3[C@]3(C(=O)OC)CCCCN23)cc1 (stereo partly specified) | · | · | · | · | 20 | · | ·
O=Nc1c(O)ccc2cc(S(=O)(=O)O)ccc12 | · | -4 | 6 | -26 | 7 | 2 | ·
COc1ccc(N=CC2=C(O)c3ccccc3C2=O)c(OC)c1 | -5 | 19 | 7 | 69* | · | -14 | 64*
CC(C)(C)c1ccc(/C=N/Nc2cccc(C(=O)O)c2)cc1 | -5 | -2 | 2 | 60* | · | -7 | 54*
CN(C)CCCNC(=O)c1ccc(Oc2ccccc2)cc1 | 4 | -6 | -2 | 88* | 4 | 5 | -12
CCCCOc1ccc(C=NNC(=O)c2nnn(-c3nonc3N)c2C)cc1 | · | · | · | · | 5 | · | ·
NC(=O)c1nsc(C(=O)N(CC(=O)NCc2ccc3c(c2)OCO3)C2CCCC2)c1N | -2 | 6 | 14 | 76* | · | 5 | -16
Cc1cccc(C(=O)OC2C(Cc3ccccc3)NS(=O)(=O)C3CC4C=C[C@]23O4)c1 (stereo partly specified) | · | · | · | · | -3 | · | ·
CCCNC(=O)c1ccc2c(=O)c(O)c(-c3cccc(Br)c3)[nH]c2c1 | 8 | 2 | 7 | 56* | 5 | -7 | ?
O=C1C(C=Nc2ccc(F)cc2)=C(O)c2ccccc21 | 1 | 0 | 5 | -102 | 9 | 0 | ·
O=C(NCCN1C(=O)S/C(=C/c2cccnc2)C1=O)c1ccc(S(=O)(=O)N2CCCC2)cc1 | 7 | -2 | 26 | 85* | · | 14 | -17
O=C(NCc1ccco1)c1ccc2c(c1)N(Cc1ccccc1)C(=O)CS2=O (stereo unspecified) | 4 | -1 | -16 | 61* | · | 3 | 15
O=C(c1ccccc1)N1CCSc2sccc2C1=O | 1 | 1 | 1 | 58* | 4 | 1 | 40
COc1ccccc1CNC(=O)CCc1cn(C)c2ccccc12 | 7 | 6 | 9 | 66* | 3 | 7 | -1
O=C(c1ccc(Cl)cc1)N1CCCCC(Sc2nnc(-c3ccc4c(c3)OCO4)o2)C1=O (stereo unspecified) | -7 | 0 | -6 | 74* | 7 | 21 | 78*
COc1ccc(S(=O)(=O)Nc2ccc3c(c2)C(=O)N(C(C)CO)CC(C)C(CN(C)C(=O)Nc2ccc(C(F)(F)F)cc2)O3)cc1 (stereo unspecified) | · | · | · | · | 11 | · | ·
Cc1cc(C(=O)COC(=O)c2cccnc2Cl)c(C)n1CC1CCCO1 (stereo unspecified) | 1 | -2 | -2 | 59* | 13 | 6 | 43
Cc1ccsc1C=NNC(=O)CNC(=O)c1ccc(S(=O)(=O)N(C)C)cc1 | · | · | · | · | 8 | · | ·
Cc1ccc(-n2[nH]c(=O)c(-c3ccccn3)c2C)cc1 | 9 | 0 | 5 | 72* | 17 | -8 | 68*
NC(=NN=Cc1ccnc2ccccc12)SC1CC(=O)N(c2ccc(Br)cc2)C1=O (stereo unspecified) | · | · | · | · | 3 | · | ·
C(=Nn1cnnc1)c1ccc2c(c1)OCCO2 | · | · | · | · | 13 | · | ·
CCOCCOC(=O)c1[nH]c2c(c1C)C(=O)CC(c1cccs1)C2 (stereo unspecified) | 9 | -3 | 6 | 65* | 13 | 6 | 87*
CC(=O)OC1CC(OC2C(O)CC(OC3C(O)CC(OC4CCC5(C)C(CCC6C5CCC5(C)C(C7=CC(=O)OC7)C(O)CC65O)C4)OC3C)OC2C)OC(C)C1OC1OC(CO)C(O)C(O)C1O (stereo unspecified) | 0 | 4 | 0 | 94* | · | 11 | 68*
COc1ccccc1[C@H]1C(c2cccc(Cl)c2)=NN(c2ccccc2)[C@@H]1CO | · | 46* | 9 | 72* | -7 | -6 | -5
COc1cccc2c1C(=O)c1c(O)c3c(c(O)c1C2=O)CC(O)(C(C)=O)CC3OC1CC(N(C)C)C(O)C(C)O1 (stereo unspecified) | -20 | -4 | 8 | 88* | · | -37 | 91*
SMILES | PrPC surface inh | Mtb FBA inh | GDH-TPI inh | PrP 5UTR inh | Mtb hypoxia rep | Yp Topo-I inh | PrP 5UTR single
CCOC(=O)c1ccc(NC(=O)Nc2ccon2)cc1 | 7 | 3 | -22 | 66* | 2 | 0 | 79*
COCCCn1c(N)c(C(=O)Nc2ccccc2)c2nc3ccccc3nc21 | 2 | 4 | -1 | · | -10 | 28 | ·
COc1cc(C=NO)cc(Cl)c1OC | · | · | · | · | 13 | · | ·
CC(C)(C)OC(=O)CCC(C(=O)N1CCN(C(=O)OC(C)(C)C)CC1)n1cc(C(CO)NC(=O)OC(C)(C)C)nn1 (stereo unspecified) | · | · | · | · | -3 | · | ·
Cc1ccc(C(=O)Nc2ccccn2)cc1S(=O)(=O)N1CCOCC1 | 2 | -1 | -4 | -14 | -9 | 1 | ·
Cc1cc(=O)oc2c(O)c(O)ccc12 | 1 | 2 | 4 | -36 | · | 5 | ·
CCOc1ccc(C=Nn2nnnc2N)cc1O | · | · | · | · | 8 | · | ·
CC(C)(C)OC(=O)N/N=C\C=C\c1ccc2c(c1)OCO2 | 10 | -1 | 26 | -48 | · | -2 | ·
CCC(C)C(N)c1cn(C(CCCN=C(N)N)C(=O)N2CCNCC2)nn1 (stereo unspecified) | · | · | · | · | 1 | · | ·
CCOc1ccc(-n2c(C)cc(C=C3C(=N)N4C(=NC3=O)SN=C4S(C)(=O)=O)c2C)cc1 | · | · | · | · | -2 | · | ·
COc1cc(-c2noc(C)c2/C=C/c2cccc([N+](=O)[O-])c2)cc(OC)c1OC | 9 | 2 | 13 | 58* | · | 33 | 71*
COc1ccccc1/C=C/C=NNC(=O)c1ccc(=O)n(C)c1 | · | · | · | · | 3 | · | ·
Cc1ccc(OCC(=O)c2cc(C)n(-c3ccccc3)c2C)c([N+](=O)[O-])n1 | 0 | 0 | 16 | 60* | 3 | 28 | 58*
O=C(Nc1ccccc1)C1=CC(c2ccc(Br)cc2)CC(OCCCCO)O1 (stereo unspecified) | · | · | · | · | 7 | · | ·
O=C(CCS(=O)(=O)Cc1ccccc1)N1CCN(c2ccc([N+](=O)[O-])cc2)CC1 | -16 | -8 | 4 | 80* | 8 | 1 | -7
C=CCC(CC(=O)NC(CO)Cc1ccccc1)C(=O)NC(COC(=O)C(CC=C)Cc1ccc(F)cc1)C(C)(C)C (stereo unspecified) | · | · | · | · | -1 | · | ·
Cc1c(C(=O)N/N=C/c2ccc(Cl)cc2)[nH]c2ccc(Cl)cc12 | 5 | -1 | 19 | 61* | · | 4 | 78*
O=c1oc2ccccc2cc1-c1ccc(O)cc1 | -10 | 2 | 24 | -77 | 11 | 6 | ·

Source: PubChem (several laboratories)
